Records with an inconclusive call do not appear. The source made the active and inactive calls. Unless noted, the call rests on the fitted dose curve; in most records, active means well fitted curve in either direction with a large enough effect (not every such curve was filed as active); inconclusive means small, poorly fitted or top-dose-only effect, or another doubt; inactive means flat fitted curve, though single readings scatter.
Experiments:
[1] = molecular target: Lysosomal acid glucosylceramidase (Homo sapiens) (UniProt P04062); assay: Glucocerebrosidase-p2 (AID 348; in the data active means potency below about 10 µM; further: potency means the concentration at half of the fitted maximal effect); conditions: purified GBA, blue fluorogenic substrate, 40 min
How it was run: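 Compounds titrated from 0.6 nM upwards against 0.2 nM enzyme in pH 5.9 citric acid/KH2PO4, taurocholate, tween-20; blue fluorogenic substrate 80 uM, 40 min room temperature, stopped and read Ex 365/Em 440 for AC50.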

[2] = AP1 Signaling Pathway (AID 357); conditions: ME-180 AP-1-bla reporter, EGF-induced, beta-lactamase ratio, 5 h; at 7.69 µM (top of the series) unless noted;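 further: ME-180 reporter cells stimulated with EGF at its EC50 level; on the % scale 0 is the no-effect control and ±100 the full control effect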
How it was run: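 First, ME-180 AP-1-bla cells were cultured overnight at 37 °C in low-serum Opti-MEM. Next, titrated compounds with EC50 EGF were incubated 5 hours. Finally, CCF4 was added for 2.5 hours and the 460/530 nm ratio recorded.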

[3] = Stat Signaling Pathway (AID 446); conditions: ME-180 SIE beta-lactamase reporter, IL-6 stimulated, 5 h; at 7.69 µM (top of the series) unless noted;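 further: ME-180 cervical cancer cells given 40 pM IL-6 alongside compound; SIE-controlled beta-lactamase reporter measured as 460/530 nm FRET emission ratio; on the % scale 0 is the no-effect control and ±100 the full control effect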
How it was run: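 ME-180 cells carrying a SIE-driven beta-lactamase reporter are stimulated with 40 pM IL-6 for 5 h at 37C in the presence of compound. The 460/530 nm FRET substrate ratio is read after 2.5 h at RT. Data are normalised to 300 pM IL-6 and to 125 nM JAK inhibitor controls.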

[4] = molecular target: Glucocorticoid receptor (Homo sapiens) (UniProt P04150); assay: GR-GFP Redistribution (AID 450;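 active means compounds whose dose series gives a full or clear partial fitted curve of increased nuclear translocation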; further: potency means the concentration at half of the fitted maximal effect); conditions: U2OS GR-GFP nuclear translocation, laser cytometry, 2 h
[5] = molecular target: Glucocorticoid receptor (Homo sapiens) (UniProt P04150); assay: GR-EFC Redistribution (AID 451; calls by dose curve; further: potency means the concentration at half of the fitted maximal effect); conditions: CHO-K1 GR-EFC translocation, beta-gal luminescence, 2 h
How it was run: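 Translocation of GR-ED fusion to nuclear EA restores b-gal, read by luminescence after 1 h room-temperature detection. Engineered CHO-K1 biosensor cells, 1,000/well, exposed 2 h at 37 C to titrations up to 46 uM final.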

[6] = molecular target: Mitogen-activated protein kinase 10 (Mus musculus) (UniProt Q61831); assay: JNK3 AlphaScreen Assay (AID 530); conditions: JNK3 lysate, c-Jun phosphorylation; series mostly up to 11.4 µM;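 further: kinase came from lysate of stimulated human HepG2 cells; signal reports phosphorylation of biotinylated GST-cJun 1-79 at Ser73 with 10 µM ATP; on the % scale 0 is the no-effect control and ±100 the full control effect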
How it was run: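 Compound titrations were preincubated 15 minutes at room temperature with substrate, antibody and pre-activated JNK3-containing HepG2 lysate. Reactions were started with 10 uM ATP and stopped with EDTA-containing bead buffer for AlphaScreen detection.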

[7] = molecular target: 3',5'-cyclic-AMP phosphodiesterase 4B (Homo sapiens) (UniProt Q07343); assay: qHTS Assay for Inhibitors of PDE-IV (AID 607; active means well fitted activation curve with a large enough effect in the main read-out, with a control signal flat, not every such curve was filed as active; further: % of control where 0% means no effect); conditions: HEK293 ACTOne CNG channel cells, membrane potential fluorescence; series mostly up to 22.9 µM
How it was run: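 HEK293 ACTOne cells with CNG channel (1000/well), endogenous PDE4; membrane potential dye, compounds up to 22.9 uM final. Fluorescence Ex 535/Em 590; RO 20-1724 (100 uM final) as reference.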

[8] = molecular target: Cytochrome P450 1A2 (Homo sapiens) (UniProt P05177); assay: p450-cyp1a2 (AID 410; calls by dose curve;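 further: -100% = full effect of reference inhibitor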); conditions: recombinant CYP1A2, luciferin-ME demethylation, luminescence; series mostly up to 11.4 µM
How it was run: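 Luminescent readout of luciferin formed from Luciferin-ME by human CYP1A2; data normalized against complete inhibition by 57 uM furafylline. Enzyme 20nM, substrate 100uM at Km, 100mM KPO4 buffer, 60 min reaction at room temperature.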

[9] = NFAT Signaling Pathway (AID 444); conditions: Jurkat NFAT-bla M1, carbachol, beta-lactamase ratio, 5 h; at 7.69 µM (top of the series) unless noted;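 further: carbachol stimulus at about its EC50 of 1 µM final; on the % scale 0 is the no-effect control and ±100 the full control effect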
How it was run: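 Read-out: CCF4 FRET ratio (460 nm/530 nm) after 1 h RT dye loading, used for %activity and AC50 from titration series. Cells: Jurkat NFAT-β-lactamase/M1 line, treated with compound plus 1 uM carbachol for 5 h, 37 °C.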

[10] = molecular target: Cytochrome P450 2C19 (Homo sapiens) (UniProt P33261); assay: qHTS Assay for Inhibitors and Substrates of Cytochrome P450 2C19 (AID 899; active means well fitted inhibition curve with a large enough effect; further: on the % scale 0 is the no-effect control and ±100 the full control effect; nearly all actives have a fitted effect of over 60% in size); conditions: recombinant CYP2C19, luciferin-H EGE luminescence; series mostly up to 11.4 µM
How it was run: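 Luminescence readout of luciferin formed from 10uM Luciferin-H EGE (KM level) by 5 nM CYP2C19 in 50mM KPO4. 60 min NADPH-driven reaction at 37C after 10 min compound preincubation; data scaled to 57uM ketoconazole inhibition.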

[11] = qHTS Assay for Identification of Small Molecule Agonists for Hypoxia Response Element Signaling Pathway (AID 914; active means well fitted activation curve with a large enough effect in the signal ratio, with a control signal flat, not every such curve was filed as active; the % refers to the signal ratio; further: % of control where 0% means no effect); conditions: ME-180 (cervical carcinoma) HRE-bla reporter, beta-lactamase ratio, CoCl2, 17 h; activation: hits give high values
How it was run: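 Reporter activity (beta-lactamase, CCF4 460nm/530nm ratio) in HRE-bla ME-180 cells is recorded after 17 h compound exposure with EC50 CoCl2 at 37 degrees Celsius. AC50 values come from titration data.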

Sequence of 3',5'-cyclic-AMP phosphodiesterase 4B (Homo sapiens) (Q07343 whole entry, looked up): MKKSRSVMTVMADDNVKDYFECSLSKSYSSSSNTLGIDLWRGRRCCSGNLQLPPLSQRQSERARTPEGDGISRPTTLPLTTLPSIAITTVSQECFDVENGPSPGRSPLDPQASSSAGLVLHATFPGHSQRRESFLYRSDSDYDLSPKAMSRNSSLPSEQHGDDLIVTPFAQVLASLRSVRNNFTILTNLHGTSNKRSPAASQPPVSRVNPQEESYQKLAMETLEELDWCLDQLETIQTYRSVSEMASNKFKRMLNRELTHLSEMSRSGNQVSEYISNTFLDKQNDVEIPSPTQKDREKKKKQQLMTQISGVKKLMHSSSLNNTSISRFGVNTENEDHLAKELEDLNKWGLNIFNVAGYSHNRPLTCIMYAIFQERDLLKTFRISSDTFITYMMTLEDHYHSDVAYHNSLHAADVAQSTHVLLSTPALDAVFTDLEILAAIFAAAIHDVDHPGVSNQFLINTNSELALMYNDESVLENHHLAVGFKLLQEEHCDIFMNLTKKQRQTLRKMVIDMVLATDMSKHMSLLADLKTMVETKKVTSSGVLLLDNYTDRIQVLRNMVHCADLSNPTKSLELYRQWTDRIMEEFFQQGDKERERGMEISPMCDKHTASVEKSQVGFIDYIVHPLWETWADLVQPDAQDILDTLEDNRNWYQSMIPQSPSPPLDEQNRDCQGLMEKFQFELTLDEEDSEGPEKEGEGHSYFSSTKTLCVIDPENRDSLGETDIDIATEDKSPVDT
Sequence of Lysosomal acid glucosylceramidase (Homo sapiens) (P04062 whole entry, looked up): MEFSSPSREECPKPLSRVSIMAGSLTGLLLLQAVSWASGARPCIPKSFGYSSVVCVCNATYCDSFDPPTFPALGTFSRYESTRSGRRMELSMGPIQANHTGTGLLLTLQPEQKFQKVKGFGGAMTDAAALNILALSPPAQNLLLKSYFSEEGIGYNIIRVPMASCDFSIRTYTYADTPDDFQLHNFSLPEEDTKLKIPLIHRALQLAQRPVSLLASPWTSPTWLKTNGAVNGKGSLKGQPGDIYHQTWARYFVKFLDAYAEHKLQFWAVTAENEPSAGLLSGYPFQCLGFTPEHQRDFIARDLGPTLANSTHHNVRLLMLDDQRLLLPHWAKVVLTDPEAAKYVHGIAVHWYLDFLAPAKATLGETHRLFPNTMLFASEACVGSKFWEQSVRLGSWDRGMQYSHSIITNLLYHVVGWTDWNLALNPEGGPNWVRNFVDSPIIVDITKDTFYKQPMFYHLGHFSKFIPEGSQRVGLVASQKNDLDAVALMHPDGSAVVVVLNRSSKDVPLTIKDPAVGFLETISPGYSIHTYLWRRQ
Sequence of Glucocorticoid receptor (Homo sapiens) (P04150 whole entry, looked up, the tested form may be a part): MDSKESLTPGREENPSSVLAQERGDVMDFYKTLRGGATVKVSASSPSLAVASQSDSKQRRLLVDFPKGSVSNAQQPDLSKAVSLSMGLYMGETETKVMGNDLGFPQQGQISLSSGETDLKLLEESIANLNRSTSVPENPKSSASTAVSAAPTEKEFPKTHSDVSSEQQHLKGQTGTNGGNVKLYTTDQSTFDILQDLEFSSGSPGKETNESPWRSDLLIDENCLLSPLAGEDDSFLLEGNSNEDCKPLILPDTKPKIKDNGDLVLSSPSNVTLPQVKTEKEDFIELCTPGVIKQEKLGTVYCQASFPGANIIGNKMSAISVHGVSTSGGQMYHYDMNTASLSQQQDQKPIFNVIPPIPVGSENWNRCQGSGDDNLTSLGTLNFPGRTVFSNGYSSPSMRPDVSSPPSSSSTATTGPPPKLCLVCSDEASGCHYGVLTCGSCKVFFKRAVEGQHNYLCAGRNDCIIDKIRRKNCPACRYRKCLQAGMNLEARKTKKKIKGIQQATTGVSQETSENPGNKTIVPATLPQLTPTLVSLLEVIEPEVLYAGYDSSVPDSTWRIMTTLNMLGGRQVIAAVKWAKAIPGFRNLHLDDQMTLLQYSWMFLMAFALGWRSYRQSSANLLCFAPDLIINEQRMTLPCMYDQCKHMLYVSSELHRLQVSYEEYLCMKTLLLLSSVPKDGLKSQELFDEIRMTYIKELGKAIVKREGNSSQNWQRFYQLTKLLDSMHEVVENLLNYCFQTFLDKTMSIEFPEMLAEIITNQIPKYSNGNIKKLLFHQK
Sequence of Cytochrome P450 2C19 (Homo sapiens) (P33261 whole entry, looked up): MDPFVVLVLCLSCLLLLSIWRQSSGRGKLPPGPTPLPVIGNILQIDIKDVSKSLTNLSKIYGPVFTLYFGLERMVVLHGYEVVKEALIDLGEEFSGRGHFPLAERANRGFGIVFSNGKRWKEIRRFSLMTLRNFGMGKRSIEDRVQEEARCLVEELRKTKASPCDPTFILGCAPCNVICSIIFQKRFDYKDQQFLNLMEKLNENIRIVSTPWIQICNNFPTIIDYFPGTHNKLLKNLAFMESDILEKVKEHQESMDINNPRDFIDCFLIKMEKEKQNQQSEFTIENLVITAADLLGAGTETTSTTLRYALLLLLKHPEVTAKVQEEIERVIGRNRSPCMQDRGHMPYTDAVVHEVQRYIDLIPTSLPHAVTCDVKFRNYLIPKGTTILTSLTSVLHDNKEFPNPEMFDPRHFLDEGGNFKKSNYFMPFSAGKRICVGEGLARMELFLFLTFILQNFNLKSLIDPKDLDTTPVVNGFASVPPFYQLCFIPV
Sequence of Cytochrome P450 1A2 (Homo sapiens) (P05177 whole entry, looked up): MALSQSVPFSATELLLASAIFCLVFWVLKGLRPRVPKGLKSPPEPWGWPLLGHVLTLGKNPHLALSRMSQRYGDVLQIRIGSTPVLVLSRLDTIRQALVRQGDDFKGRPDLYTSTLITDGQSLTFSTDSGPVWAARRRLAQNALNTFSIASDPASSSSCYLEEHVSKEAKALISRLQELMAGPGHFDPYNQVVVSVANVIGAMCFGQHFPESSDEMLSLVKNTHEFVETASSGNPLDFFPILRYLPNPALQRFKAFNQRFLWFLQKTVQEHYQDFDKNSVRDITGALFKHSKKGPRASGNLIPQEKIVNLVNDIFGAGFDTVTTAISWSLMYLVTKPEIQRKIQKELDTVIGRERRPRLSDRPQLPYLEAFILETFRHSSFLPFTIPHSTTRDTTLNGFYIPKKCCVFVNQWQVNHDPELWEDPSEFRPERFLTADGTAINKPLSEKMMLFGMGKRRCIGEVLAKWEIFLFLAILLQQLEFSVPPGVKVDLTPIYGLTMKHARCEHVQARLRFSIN

O[C@@H](c1cc(-c2ccccc2)nc2c1ccc1ccccc12)[C@@H]1CCCCN1
inactive: Potency [1] > 11.4 µM | activity change, negative = inhibition [2] -3.12% | activity, negative = inhibition [3] 9.42% | Potency [4] > 46 µM | Potency [5] > 9.22 µM | Potency [6]

Clc1ccc(/C=C\c2nc(Cl)c(-c3ccc(Cl)cc3)c(Cl)n2)cc1
inactive: Potency [1] > 11.4 µM | activity change, negative = inhibition [2] -5.65% | activity, negative = inhibition [3] -0.809% | Potency [4] > 46 µM | Potency [5] > 9.22 µM | Potency [6] | Potency [7]

CN(C)Cc1cc(O)c(O)c(CN(C)C)c1
inactive: Potency [1] > 11.4 µM | Potency [8] | activity change, negative = inhibition [9] 3.49% | activity, negative = inhibition [3] 2.92% | Potency [4] > 46 µM | Potency [5] > 9.22 µM | Potency [6] | Potency [7]

NC(CSS(=O)(=O)O)=N[C@@H]1C[C@H]2CC[C@@H]1C2
inactive: Potency [1] > 11.4 µM | activity change, negative = inhibition [2] 16.8% | activity, negative = inhibition [3] -5.27% | Potency [4] > 46 µM | Potency [5] > 9.22 µM | Potency [6] | Potency [7] | Potency [10]

O=C1C[C@H]2OCC=C3CN4CC[C@@]5(C(=O)O)[C@H](N1)[C@H]2[C@H]3C[C@H]45
inactive: Potency [1] > 11.4 µM | activity change, negative = inhibition [2] 1.86% | activity, negative = inhibition [3] -5.3% | Potency [4] > 46 µM | Potency [5] > 9.22 µM | Potency [6] | Potency [7]

Cc1c(Cl)cc(C(C)(C)C)c(O)c1Cc1c(C)c(Cl)cc(C(C)(C)C)c1O
inactive: Potency [1] > 11.4 µM | activity change, negative = inhibition [2] 10.4% | Potency [4] > 46 µM | Potency [5] > 9.22 µM | Potency [6] | Potency [7]

CN(C)C(=O)C1CCN(Cc2c[nH]c3ccccc23)CC1
inactive: Potency [1] > 11.4 µM | activity change, negative = inhibition [2] -1.75% | activity, negative = inhibition [3] -4.74% | Potency [4] > 46 µM | Potency [5] > 9.22 µM | Potency [6] | Potency [7] | activation [11] 16.5%

Cn1cnc([N+](=O)[O-])c1Sc1nnc(-c2cccnc2)n1C
inactive: Potency [1] > 11.4 µM | activity change, negative = inhibition [2] 19.7% | activity, negative = inhibition [3] 4.54% | Potency [4] > 46 µM | Potency [5] > 9.22 µM | Potency [6] | Potency [7]

Oc1cc(O)c2c(c1)O[C@H](c1ccc(O)c(O)c1)[C@@H](O)[C@@H]2c1c(O)cc(O)c2c1O[C@@H](c1ccc(O)c(O)c1)[C@H](O)C2
inactive: Potency [1] > 11.4 µM | activity change, negative = inhibition [2] 16.5% | activity, negative = inhibition [3] -2.56% | Potency [5] > 9.22 µM | Potency [6] | Potency [7]
